Results from PubChem BioAssay AID1159580 (chemical genetic matrix, 2015).
Values joined by “and” are separate entries in the source; they are usually repeats but may differ in a detail not shown here. Equal values may be shown once. Out of some 5,500 compounds screened, about 2,000 (36%) were called active. Roughly 18% stayed inconclusive and do not appear here. Rule as the data show it: active = normalized growth mostly below about 0.91 (no sharp cut-off); inconclusive = no clear call, values can overlap the other calls; inactive = mostly above about 0.92. Some of the results follow.

Assay: chemical genetic growth profiling, strain panel (AID 1159580);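 also: tested at 20 µM; growth read once vehicle control cultures reached saturation at 30 °C; 1 = growth at the plate median or of vehicle wells; lower values mean less growth of the strain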
Conditions: S. cerevisiae deletion strains, growth OD

Measured: normalized growth

CCCCC1C(=O)N(c2ccccc2)N(c2ccccc2)C1=O
inactive: locus YAL013W, strain DEP1, active compounds read low 0.971 and 0.998 | locus YAL021C, strain ccr4, active compounds read low 0.999 | locus YAL026C, strain drs2, active compounds read low 0.982 | locus YAL030W, strain snc1, active compounds read low 0.987 | locus YAL040C, strain CLN3, active compounds read low 0.963 | locus YBL061C, strain skt5, active compounds read low 0.997 | locus YBR009C, strain hhf1, active compounds read low 1.01 | locus YBR021W, strain FUR4, active compounds read low 1.01 | locus YBR023C, strain chs3, active compounds read low 0.998 | locus YBR171W, strain sec66, active compounds read low 0.977 | locus YBR229C, strain ROT2, active compounds read low 0.983 | locus YBR231C, strain swc5, active compounds read low 1 | locus YBR279W, strain paf1, active compounds read low 1.02 | locus YCL011C, strain gbp2, active compounds read low 1 | locus YCL016C, strain dcc1, active compounds read low 1 | locus YCL029C, strain bik1, active compounds read low 1.01 | locus YCL061C, strain MRC1 (second series), active compounds read low 0.998 | locus YCL061C, strain MRC1, active compounds read low 0.983 | locus YCL069W, strain vba3, active compounds read low 0.999 | locus YCR088W, strain abp1, active compounds read low 0.985 | locus YDL005C, strain med2, active compounds read low 1 | locus YDL035C, strain GPR1, active compounds read low 0.989 | locus YDL040C, strain nat1, active compounds read low 0.99 | locus YDL074C, strain BRE1, active compounds read low 1.02 | locus YDL101C, strain DUN1, active compounds read low 1.01 | locus YDL134C, strain PPH21, active compounds read low 0.986 | locus YDL185W, strain tfp1, active compounds read low 0.994 | locus YDL192W, strain arf1, active compounds read low 0.988 | locus YDR001C, strain nth1, active compounds read low 0.984 | locus YDR069C, strain doa4, active compounds read low 0.982 | locus YDR101C, strain arx1, active compounds read low 1.01 | locus YDR137W, strain rgp1, active compounds read low 0.915 | locus YDR150W, strain NUM1, active compounds read low 0.99 and 0.997 | locus YDR159W, strain sac3, active compounds read low 0.972 | locus YDR162C, strain NBP2, active compounds read low 0.976 | locus YDR195W, strain ref2 0.992 | locus YDR297W, strain sur2, active compounds read low 0.989 | locus YDR318W, strain mcm21, active compounds read low 1.01 | locus YDR334W, strain swr1, active compounds read low 0.994 | locus YDR335W, strain msn5, active compounds read low 0.997 | locus YDR363W, strain ESC2, active compounds read low 1.03 | locus YDR388W, active compounds read low 1 | locus YDR392W, strain spt3, active compounds read low 0.969 | locus YDR502C, strain sam2, active compounds read low 0.986 | locus YEL003W, strain gim4, active compounds read low 1 | locus YEL037C, strain rad23, active compounds read low 0.991 | locus YEL061C, strain CIN8 (second series), active compounds read low 0.983 | locus YEL061C, strain CIN8, active compounds read low 0.981 | locus YER002W, strain NOP16, active compounds read low 0.974 | locus YER015W, strain faa2, active compounds read low 0.998 | locus YER016W, strain bim1, active compounds read low 0.99 | locus YER110C, active compounds read low 0.993 | locus YER111C, strain swi4, active compounds read low 0.979 | locus YER155C, strain BEM2 (second series), active compounds read low 1.03 | locus YER155C, strain BEM2, active compounds read low 1.01 | locus YER167W, strain BCK2, active compounds read low 0.987 | locus YFR010W, strain ubp6, active compounds read low 0.991 | locus YGL078C, strain dbp3, active compounds read low 1.01 | locus YGL086W, strain mad1, active compounds read low 0.963 | locus YGL167C, strain pmr1, active compounds read low 0.977 | locus YGL173C, strain kem1, active compounds read low 0.983 | locus YGL227W, strain vid30, active compounds read low 1 | locus YGL240W, strain doc1, active compounds read low 1.01 | locus YGL248W, strain PDE1, active compounds read low 0.991 | locus YGL253W, strain hxk2, active compounds read low 0.994 | locus YGR078C, strain PAC10, active compounds read low 1.02 and 0.981 | locus YGR135W, strain pre9, active compounds read low 0.994 | locus YGR229C, strain SMI1, active compounds read low 0.983 and 1 | locus YGR252W, strain gcn5, active compounds read low 0.922 | locus YHR013C, strain ard1, active compounds read low 0.992 | locus YHR027C, strain rpn1, active compounds read low 0.99 | locus YHR030C, strain SLT2, active compounds read low 0.992 and 0.937 | locus YHR079C, strain IRE1 (second series), active compounds read low 1 | locus YHR079C, strain IRE1, active compounds read low 0.917 | locus YHR094C, strain hxt1, active compounds read low 0.991 | locus YHR129C, strain ARP1, active compounds read low 0.994 | locus YHR142W, strain chs7, active compounds read low 1.03 | locus YHR200W, strain rpn10, active compounds read low 1 | locus YIL066C, strain RNR3, active compounds read low 0.991 | locus YIL073C, strain SPO22, active compounds read low 1.01 | locus YIL125W, strain kgd1, active compounds read low 0.98 | locus YIR030C, strain dcg1, active compounds read low 0.993 | locus YJL092W, strain hpr5, active compounds read low 0.985 | locus YJL095W, strain BCK1 (second series), active compounds read low 0.996 | locus YJL095W, strain BCK1, active compounds read low 1.03 and 0.938 | locus YJL115W, strain asf1, active compounds read low 0.99 | locus YJL129C, strain trk1, active compounds read low 0.999 | locus YJL134W, strain LCB3, active compounds read low 0.977 | locus YJL154C, strain vps35, active compounds read low 0.991 | locus YJL164C, strain tpk1, active compounds read low 1.01 | locus YJL166W, strain qcr8, active compounds read low 1.01 | locus YJL168C, strain set2, active compounds read low 0.988 | locus YJL187C, strain SWE1 (second series), active compounds read low 1.01 | locus YJL187C, strain SWE1, active compounds read low 0.988 | locus YJR043C, strain POL32, active compounds read low 1.04 | locus YJR066W, strain TOR1, active compounds read low 0.915
